Test [1] is described as follows: BET inhibitor-based combinations targeting novel dependencies in MECOM-rearranged (r) AML: SET-2 cell line (AID 2202231). Also: nearly all actives have a fitted effect of over 35% in size.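 As to viability: plate controls were DMSO treated cells for no effect and wells without cells for full effect.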 The conditions noted are these: SET-2 AML cells viability, CellTiter-Glo luminescence, 48 h; viability: active compounds read low, concentration not given here. Summed up:
(§1)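 Here, 11-point titrations of each agent were applied to 500 seeded cells and incubated 48 hr; CellTiter-Glo signal, scaled against DMSO and empty wells, was integrated as AUC, then Z-scored within the individual line.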
In general terms: In ATP-based viability assays light output follows the ATP content of the culture.

Test [2] is described as follows: BET inhibitor-based combinations targeting novel dependencies in MECOM-rearranged (r) AML: OCI-AML3 cell line (AID 2202232). Also: nearly all actives have a fitted effect of over 35% in size. The following applies: Potency: OCI-AML3 viability. Summed up:
as §1

A short description of test [3]: BET inhibitor-based combinations targeting novel dependencies in MECOM-rearranged (r) AML: MV-4-11 cell line (AID 2202233). Also: nearly all actives have a fitted effect of over 45% in size. Summed up:
(§2)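 Normalized to DMSO and empty-well controls, the luminescence data from CellTiter-Glo after 48 hr drug exposure were fitted across 11 concentrations. Reported metrics are area under the dose-response curve and its Z-transformed form.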

The nature of test [4]: BET inhibitor-based combinations targeting novel dependencies in MECOM-rearranged (r) AML: HNT-34 cell line (AID 2202234). Also: nearly all actives have a fitted effect of over 35% in size. In short, it runs like this: as §2
The nature of test [5]: BET inhibitor-based combinations targeting novel dependencies in MECOM-rearranged (r) AML: UCSD-AML1 cell line (AID 2202235). Also: nearly all actives have a fitted effect of over 40% in size. Summed up:
as §2

Test [6] in a line: BET inhibitor-based combinations targeting novel dependencies in MECOM-rearranged (r) AML: AML-191 cell line (AID 2202236; also: nearly all actives have a fitted effect of over 35% in size). Summed up:
as §1

A short description of test [7]: BET inhibitor-based combinations targeting novel dependencies in MECOM-rearranged (r) AML: AML-194 cell line (AID 2202237; also: nearly all actives have a fitted effect of over 40% in size). Summed up: as §1

Records with an inconclusive call do not appear. Unmarked numbers belong to inactive results. Activity calls are given as the source filed them. Calls follow the shape of the dose curve; as a rule, active = well fitted curve in the direction sought with a large enough effect; inconclusive = small, poorly fitted or top-dose-only effect, or another doubt; inactive = no such curve, though single readings can be large; an effect the other way counts as inactive or inconclusive.
Potency is read from the fitted curve at half-maximal effect.

Consider `C=CC(=O)N1CC/C(=C\c2ccc(F)c([N+](=O)[O-])c2)C(=O)/C(=C/c2ccc(F)c([N+](=O)[O-])c2)C1`, for which the Potency in test [1] was 0.148 µM (active); in test [2] it was 0.0525 µM (active); in test [3], 0.059 µM (active); in test [4] it was 0.186 µM (active); in test [5], 0.166 µM (active); in test [6], 0.209 µM (active). The Potency in test [7] is 0.372 µM (active).
`CC(C)(C)OC(=O)Nc1ccc(-c2cc(C(=O)NCCCCCCC(=O)NO)no2)cc1`: the Potency in test [1] was 2.95 µM (active); in test [2], 2.63 µM (active); in test [3], 1.66 µM (active); in test [4] it was 2.35 µM (active); in test [5], 3.72 µM (active); in test [6], 2.63 µM (active). Besides, the Potency in test [7] was 3.32 µM (active).
Regarding `Cc1cnc(NC(=O)Nc2cc(Br)c(C)cc2OC[C@@H]2CNCCO2)cn1`, the Potency in test [1] is 4.17 µM (active); in test [2] it was 3.72 µM (active); in test [3], 2.09 µM (active); in test [4] it was 9.34 µM (active); in test [5], 1.48 µM (active); in test [6] it was 2.95 µM (active). In addition, the Potency in test [7] is 4.17 µM (active).
Turning to `N=C(N)c1ccc(OCCCCCOc2ccc(C(=N)N)cc2)cc1`, the Potency in test [1] is 20.9 µM (active); in test [2], 8.33 µM (active); in test [3], 13.2 µM (active); in test [4], 26.3 µM (active); in test [5], 23.5 µM (active); in test [6], 18.6 µM (active). Besides, in test [7], the Potency was 20.9 µM (active).
As a reminder, the viability is a read-out of living cells in per cent, often relative to untreated cells. Regarding `CC1(C)CC[C@]2(C(=O)O)CC[C@]3(C)C(=CC[C@@H]4[C@@]5(C)C[C@@H](O)[C@H](O)C(C)(C)[C@@H]5CC[C@]43C)[C@@H]2C1`, the viability in test [1] is 102%. In addition, the Potency entry in test [2], in test [3], in test [4], in test [5], in test [6] and in test [7] was “inactive” throughout.
With `COc1cc(OC)cc(N(CCNC(C)C)c2ccc3ncc(-c4cnn(C)c4)nc3c2)c1`, the Potency in test [1] is 18.6 µM (active); in test [2], 18.6 µM (active); in test [3] it was 16.6 µM (active); in test [4] it was 2.35 µM (active); in test [5], 10.5 µM (active); in test [6], 18.6 µM (active). Moreover, the Potency in test [7] was 18.6 µM (active).
For `Nc1nc(F)nc2c1ncn2C1OC(COP(=O)(O)O)C(O)C1O` (centres undefined), the Potency in test [1] was 4.68 µM (active); in test [2], 18.6 µM (active); in test [3] it was 18.6 µM (active); in test [4], 16.6 µM (active); in test [5] it was 2.63 µM (active); in test [6] it was 6.61 µM (active). In addition, in test [7], the Potency was 9.34 µM (active).
Consider `COc1cc(C(=O)O)ccc1NC(=O)[C@@H]1N[C@@H](CC(C)(C)C)[C@](C#N)(c2ccc(Cl)cc2F)[C@H]1c1cccc(Cl)c1F`, for which the viability in test [1] is 112%. For the same compound, the Potency is 2.09 µM (active) in test [2]; 0.132 µM (active) in test [3]; 0.132 µM (active) in test [4]; 0.468 µM (active) in test [5]; 0.742 µM (active) in test [6]; 0.833 µM (active) in test [7].
As for `CC[C@@H]1[C@H](F)C(=O)N[C@@H]1COc1nccc2cc(C(N)=O)c(OC)cc12`, the Potency was 14.8 µM (active) in test [1]; 14.8 µM (active) in test [2]; 8.33 µM (active) in test [3]; 11.8 µM (active) in test [4]; 20.9 µM (active) in test [5]; 14.8 µM (active) in test [6]. Further, the Potency in test [7] is 20.9 µM (active).
Turning to `O=C(NO)c1cnc(N2C[C@H]3C[C@@H]2CN3c2cc(C(F)(F)F)ccn2)nc1`, the Potency in test [1] is 2.35 µM (active); in test [2], 3.72 µM (active); in test [3] it was 2.09 µM (active); in test [4] it was 3.72 µM (active); in test [5], 3.72 µM (active); in test [6], 4.17 µM (active). Also, the Potency in test [7] is 4.17 µM (active).
As for `Cc1nnn(C)c1-c1cnc2c3ccc(C(C)(C)O)cc3n([C@H](c3ccccc3)C3CCOCC3)c2c1`, the Potency in test [1] was 0.0148 µM (active); in test [2], 0.0059 µM (active); in test [3], 0.0042 µM (active); in test [4] it was 0.0295 µM (active); in test [5], 0.0263 µM (active); in test [6], 0.0263 µM (active). The Potency in test [7] is 0.0661 µM (active).
Regarding `Cc1ccc(NS(=O)(=O)c2ccc3c(c2)C2C=CCC2C(c2ccc(C(=O)O)cc2)N3)cc1C` (centres undefined), the viability in test [1] is 109%. For the same compound, the Potency entry in test [2], in test [3], in test [4], in test [5], in test [6] and in test [7] was “inactive” in each case.
Regarding `Cc1ccc(C)c(OCCCC(C)(C)C(=O)O)c1`, in test [1], the viability is 116%. Besides, the Potency result in test [2], in test [3], in test [4], in test [5], in test [6] and in test [7] was “inactive” each time.
For `CC1(N)CCN(c2cnc(-c3cccc(Cl)c3Cl)c(N)n2)CC1`, the viability in test [1] is 110%. In addition, the Potency result in test [2], in test [4], in test [5], in test [6] and in test [7] was “inactive” throughout. The Potency in test [3] is 2.88 µM (active).
For `COC1=C(OC)C(=O)C(C/C=C(\C)CC/C=C(\C)CC/C=C(\C)CC/C=C(/C)CC/C=C(\C)CC/C=C(\C)CC/C=C(\C)CC/C=C(\C)CC/C=C(\C)CCC=C(C)C)=C(C)C1=O`, the viability in test [1] was 117%. Further, the Potency entry in test [2], in test [3], in test [4], in test [5], in test [6] and in test [7] was “inactive” in each case.
`CNCCn1c(=O)c2cc(OC)c(OC)cc2c2cnc3cc4c(cc3c21)OCO4`: the Potency in test [1] is 0.0241 µM (active); in test [2] it was 0.0215 µM (active); in test [3], 0.0152 µM (active); in test [4], 0.0121 µM (active); in test [5] it was 0.0191 µM (active); in test [6], 0.0241 µM (active). Moreover, the Potency in test [7] was 0.0241 µM (active).
With `C=C1CCC2[C@](C)(CO)C(O)CC[C@]2(C)C1C/C=C1/C(=O)OCC1O` (some centres undefined), the Potency in test [1] is 14.8 µM (active); in test [2], 7.42 µM (active); in test [3] it was 3.32 µM (active); in test [4] it was 5.9 µM (active); in test [5] it was 11.8 µM (active); in test [6] it was 7.42 µM (active). Further, the Potency in test [7] is 9.34 µM (active).

Values taken from PubChem BioAssay (NCATS).
